Source: PubChem BioAssay (Tox21)
Records with an inconclusive call do not appear. Active and inactive are the calls of the source. Unless noted, calls come from the whole dose curve.

Tests used:
[1] = Nuclear factor erythroid 2-related factor 2/antioxidant responsive element (Nrf2/ARE) small molecule agonists: qHTS cell viability counter screen in human keratinocytes (AID 1919968; active = well fitted cell-killing curve with a large enough effect in the repeat runs; note: nearly all actives have a fitted effect of over 55% in size)
Outline: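 HaCaT ARE reporter line, 1,500 cells/well; 5 h settle, 37 C/5% CO2; cpd in DMSO pinned; 23 h exposure; CellTiter-Fluor, 1 h; fluorescence.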

[2] = Nuclear factor erythroid 2-related factor 2/antioxidant responsive element (Nrf2/ARE) small molecule agonists: luciferase reporter gene qHTS assay in human keratinocytes (AID 1919969); note: nearly all actives have a fitted effect of over 35% in size
[3] = G protein-coupled receptor (GPCR) small molecule agonists, calcium flux assay: HEK293 wild type cell line counter screen (AID 1920065)
Outline: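 Kinetic fluorescence at Ex/Em 480/540, recorded every second over 3 min, served as the read-out after compound addition. Each compound was tested at 15 concentrations in triplicate on cells pre-loaded with calcium dye for 1 h.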

[4] = p53 small molecule agonists, cell-based qHTS assay with human liver microsomes (AID 1963577);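 note: p53 response element beta-lactamase reporter cells with liver microsomes plus NADPH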
Outline: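 Metabolically competent format: test substances, human liver microsomes and NADPH (both 0.5 mg/mL final) incubated with p53RE-bla cells 16 h at 37 C. Beta-lactamase reporter signal then quantified by fluorescence.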

[5] = p53 small molecule agonists, cell-based qHTS assay with rat liver microsomes (AID 1963578)
Outline: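 Each plate received p53RE-bla cells, then compound, then rat liver microsomes and NADPH (both 0.5 mg/mL final). Plates were held 16 h at 37 C, and beta-lactamase activity was detected with LiveBLAzer over 2 h.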

[6] = p53 small molecule agonists, cell-based qHTS assay with human liver microsomes: qHTS cell viability counter screen (AID 1963579); note: nearly all actives have a fitted effect of over 45% in size
Outline: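 Tox21 library compounds, delivered from DMSO stocks, were tested on p53RE-bla cells together with 0.5 mg/mL human liver microsomes and 0.5 mg/mL NADPH (final) over 16 h at 37 C; CellTiter-Glo luminescence served as the cytotoxicity measure.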

[7] = p53 small molecule agonists, cell-based qHTS assay with rat liver microsomes: qHTS cell viability counter screen (AID 1963580); note: nearly all actives have a fitted effect of over 45% in size
Outline: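 p53RE-bla HCT-116 cells (4,000/well) rested 5 h at 37 C, then given Tox21 compounds in DMSO with rat liver microsomes (0.5 mg/mL final) plus NADPH (0.5 mg/mL final) for 16 h at 37 C. Viability read by CellTiter-Glo luminescence after 30 min at room temperature.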

[8] = p53 small molecule agonists, cell-based qHTS assay: qHTS cell viability counter screen (AID 1963581); note: nearly all actives have a fitted effect of over 45% in size
Outline: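 HCT-116 p53RE-bla cells, 4,000/well, plated 5 h before compound pin transfer; 16 h at 37 C; bla substrate 2 h RT; then CellTiter-Glo, 30 min RT, luminescence.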

[9] = p53 small molecule agonists, cell-based qHTS assay (AID 1963582; active = well fitted activation curve with a large enough effect in the signal ratio in the repeat runs, not every such curve was filed as active; the % refers to the signal ratio)
Outline: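 Reporter line: p53RE-bla. Pre-incubation 5 h, 37 C, 5% CO2; compound (DMSO, pin tool) 16 h, 37 C; B/G FRET substrate 2 h RT; fluorescence intensity read.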

[10] = target: 5-hydroxytryptamine receptor 2A (Homo sapiens) (UniProt P28223); experiment: 5-hydroxytryptamine receptor 2A (HTR2A) small molecule antagonists, cell-based qHTS assay (AID 1963586); note: nearly all actives have a fitted effect of over 45% in size
Sequence of 5-hydroxytryptamine receptor 2A (Homo sapiens) (P28223 whole entry, looked up): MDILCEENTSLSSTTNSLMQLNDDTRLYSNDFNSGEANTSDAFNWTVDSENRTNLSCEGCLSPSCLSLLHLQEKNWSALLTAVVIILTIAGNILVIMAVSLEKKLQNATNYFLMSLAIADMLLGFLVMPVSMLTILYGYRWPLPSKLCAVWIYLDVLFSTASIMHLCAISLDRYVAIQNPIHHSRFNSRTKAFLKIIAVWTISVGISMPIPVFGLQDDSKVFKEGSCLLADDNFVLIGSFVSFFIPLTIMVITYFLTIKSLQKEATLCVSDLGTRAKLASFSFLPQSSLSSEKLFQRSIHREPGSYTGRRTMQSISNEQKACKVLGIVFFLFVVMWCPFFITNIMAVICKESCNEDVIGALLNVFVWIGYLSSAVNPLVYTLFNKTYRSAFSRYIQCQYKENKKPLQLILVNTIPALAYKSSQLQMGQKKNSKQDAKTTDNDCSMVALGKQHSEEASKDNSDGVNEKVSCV
Outline: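 Antagonist-mode intracellular calcium assay: DOI (4 nM) added after 5 min compound pre-incubation at room temperature to dye-loaded HTR2A-CHO cells. Fluorescence followed for 3 min, sampled every second.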

[11] = target: 5-hydroxytryptamine receptor 2A (Homo sapiens) (UniProt P28223); experiment: 5-hydroxytryptamine receptor 2A (HTR2A) small molecule agonists, cell-based qHTS assay (AID 1963587); note: nearly all actives have a fitted effect of over 30% in size
Outline: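 HTR2A-CHO cells, plated 18 h at 37 C/5% CO2, dye-loaded 1 h at 37 C; compounds in DMSO added by pin tool (agonist mode). Intracellular calcium flux read as kinetic fluorescence on FDSS over 2 min at 1 s intervals.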

[12] = target: Muscarinic acetylcholine receptor M1 (Homo sapiens) (UniProt P11229); experiment: Cholinergic receptor muscarinic 1 (CHRM1) small molecule antagonists, cell-based qHTS assay (AID 1963588); note: nearly all actives have a fitted effect of over 40% in size
Sequence of Muscarinic acetylcholine receptor M1 (Homo sapiens) (P11229 whole entry, looked up): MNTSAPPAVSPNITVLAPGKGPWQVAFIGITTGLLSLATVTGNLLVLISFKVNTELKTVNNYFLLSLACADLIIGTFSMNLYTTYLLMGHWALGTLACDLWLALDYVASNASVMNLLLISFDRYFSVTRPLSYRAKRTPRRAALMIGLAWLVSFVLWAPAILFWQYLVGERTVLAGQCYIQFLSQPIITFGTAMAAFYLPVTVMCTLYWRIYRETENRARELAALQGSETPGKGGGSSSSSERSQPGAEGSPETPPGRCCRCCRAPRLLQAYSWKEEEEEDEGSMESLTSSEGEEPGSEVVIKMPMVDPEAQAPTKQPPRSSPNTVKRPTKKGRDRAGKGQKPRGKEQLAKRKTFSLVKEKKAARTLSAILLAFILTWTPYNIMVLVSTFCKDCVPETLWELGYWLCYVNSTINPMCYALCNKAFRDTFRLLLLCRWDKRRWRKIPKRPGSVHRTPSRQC
Outline: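 CHRM1-CHO calcium-flux assay, antagonist mode. Cells were seeded 18 h, dye-loaded 1 h at 37 C and given compound for 5 min at RT, then acetylcholine was added at 50nM. FDSS fluorescence was read 3 min; 15 concentrations, three runs.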

[13] = target: Muscarinic acetylcholine receptor M1 (Homo sapiens) (UniProt P11229); experiment: Cholinergic receptor muscarinic 1 (CHRM1) small molecule agonists, cell-based qHTS assay (AID 1963589); note: nearly all actives have a fitted effect of over 35% in size
Outline: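 Human M1 in stable CHO line; 18 h plating, 1 h dye load 37 C; cpd added (agonist mode); Ca2+ fluorescence kinetic read, 1 s intervals; 15 conc, 3 runs.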

[14] = cAMP Responsive Elements (CRE) small molecule agonists, cell-based qHTS assay (AID 1963590)
Outline: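 HEK 293T CRE-bla, 2,000 cells/well, 18 h preincubation 37 C/5% CO2; cpds (DMSO) pinned, 3 h; LiveBLAzer B/G FRET substrate, 2 h RT.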

[15] = cAMP Responsive Elements (CRE) small molecule antagonists, cell-based qHTS assay (AID 1963591; active = well fitted inhibition curve with a large enough effect in the signal ratio in the repeat runs, not every such curve was filed as active; the % refers to the signal ratio)
Outline: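 Beta-lactamase reporter read by FRET substrate (LiveBLAzer B/G) after 2 h at room temperature. CRE-bla HEK293T cells had received compound plus 0.25 uM (final) NKH477 for 3 h at 37 °C.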

[16] = target: D(2) dopamine receptor (Homo sapiens) (UniProt P14416); experiment: Dopamine D2 receptor (DRD2) small molecule antagonists, cell-based qHTS assay (AID 1963595; active = well fitted inhibition curve with a large enough effect in the signal ratio in the repeat runs, with a control signal flat; the % refers to the signal ratio)
Sequence of D(2) dopamine receptor (Homo sapiens) (P14416 whole entry, looked up): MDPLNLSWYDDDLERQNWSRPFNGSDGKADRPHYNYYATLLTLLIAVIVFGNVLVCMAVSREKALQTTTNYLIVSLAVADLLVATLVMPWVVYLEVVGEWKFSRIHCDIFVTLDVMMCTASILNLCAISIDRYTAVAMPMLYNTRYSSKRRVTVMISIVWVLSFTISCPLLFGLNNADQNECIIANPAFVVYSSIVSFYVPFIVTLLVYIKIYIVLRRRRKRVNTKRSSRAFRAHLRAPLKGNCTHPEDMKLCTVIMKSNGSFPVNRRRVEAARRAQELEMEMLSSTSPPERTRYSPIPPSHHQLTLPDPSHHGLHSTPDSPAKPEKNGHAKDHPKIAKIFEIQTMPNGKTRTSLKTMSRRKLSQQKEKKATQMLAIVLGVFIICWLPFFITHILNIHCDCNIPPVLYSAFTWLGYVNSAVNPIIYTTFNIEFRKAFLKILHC
Outline: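 Human DRD2 antagonist qHTS measuring cAMP by HTRF. The cells are exposed to compound for 10 min, then to NKH477 (200 nM) and quinpirole (12 nM) for 30 min at RT, with Ro20-1724 (0.1 mM) present throughout.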

[17] = target: Gonadotropin-releasing hormone receptor (Homo sapiens) (UniProt P30968); experiment: Human gonadotropin-releasing hormone receptor (GnRHR) small molecule agonists, calcium flux assay in GnRHR-HEK293 cells (AID 1920063); note: nearly all actives have a fitted effect of over 35% in size
Sequence of Gonadotropin-releasing hormone receptor (Homo sapiens) (P30968 whole entry, looked up): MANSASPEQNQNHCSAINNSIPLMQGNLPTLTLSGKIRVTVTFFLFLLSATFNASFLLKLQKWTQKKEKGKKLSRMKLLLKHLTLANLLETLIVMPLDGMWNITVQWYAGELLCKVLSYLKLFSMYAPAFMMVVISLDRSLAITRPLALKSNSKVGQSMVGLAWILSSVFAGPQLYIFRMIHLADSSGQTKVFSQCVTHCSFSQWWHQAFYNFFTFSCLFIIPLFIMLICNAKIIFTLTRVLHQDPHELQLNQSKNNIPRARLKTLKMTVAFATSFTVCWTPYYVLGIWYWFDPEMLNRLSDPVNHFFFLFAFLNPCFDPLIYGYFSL
Outline: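 GnRHR-HEK293, 1500 cells/well, 18 h 37 C/5% CO2; Ca dye 1 h 37 C; cpd pinned (DMSO), agonist mode; kinetic FL 480/540, 3 min, 1 s reads; 15 conc, n=3.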

[18] = target: Beta-2 adrenergic receptor (Homo sapiens) (UniProt P07550); experiment: Adrenergic beta2 receptor (ADRB2) small molecule antagonists, cell-based qHTS assay (AID 1963592); note: series mostly up to about 92 µM; nearly all actives have a fitted effect of over 50% in size
Sequence of Beta-2 adrenergic receptor (Homo sapiens) (P07550 whole entry, looked up): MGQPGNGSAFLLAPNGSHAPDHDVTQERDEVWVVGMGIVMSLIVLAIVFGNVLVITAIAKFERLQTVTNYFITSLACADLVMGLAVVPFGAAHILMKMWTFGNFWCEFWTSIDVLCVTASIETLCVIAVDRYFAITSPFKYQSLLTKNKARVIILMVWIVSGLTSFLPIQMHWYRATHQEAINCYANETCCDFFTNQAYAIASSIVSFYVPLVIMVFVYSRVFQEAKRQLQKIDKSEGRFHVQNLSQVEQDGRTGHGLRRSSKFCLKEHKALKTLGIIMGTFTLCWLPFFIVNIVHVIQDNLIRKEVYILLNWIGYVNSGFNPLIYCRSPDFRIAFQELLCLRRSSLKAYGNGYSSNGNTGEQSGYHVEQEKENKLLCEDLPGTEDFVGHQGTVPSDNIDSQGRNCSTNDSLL
Outline: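 Cells (CHO, stable ADRB2 overexpression) incubated 18-20hr at 37C; compounds added from DMSO; agonist mix (1nM isoproterenol, 100uM IBMX, 25uM Ro-20-1724) added; 0.5hr RT; d2-cAMP and anti-cAMP-cryptate added; 1hr RT; 665/615 nm read.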

[19] = target: D(2) dopamine receptor (Homo sapiens) (UniProt P14416); experiment: Dopamine D2 receptor (DRD2) small molecule agonists, cell-based qHTS assay (AID 1963594); note: nearly all actives have a fitted effect of over 35% in size
Outline: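 HEK293 cells stably expressing DRD2 were cultured 24 h at 37 C, then given Ro20-1724 (0.1 mM final) and compounds for 10 min at room temperature. NKH477 (200nM) was then added for 30 min. cAMP was read by HTRF.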

[20] = target: Beta-2 adrenergic receptor (Homo sapiens) (UniProt P07550); experiment: Adrenergic beta2 receptor (ADRB2) small molecule agonists, cell-based qHTS assay (AID 1963593);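 note: CHO cells stably overexpressing human ADRB2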
Outline: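 CHO cells stably over-expressing ADRB2 were plated overnight at 37C, then dosed with compounds plus a stimulation mix containing 100uM IBMX and 25uM Ro-20-1724 for 0.5hr at room temperature. cAMP was measured by HTRF competition, 1hr.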

Measured: Potency

NC(CO)C(=O)NNCc1ccc(O)c(O)c1O (stereo unspecified)
not listed: [17] | [18] | [19] | [20]
inactive: all other assays above

CC/C=C\CCOC(C)=O
not listed: [5] | [7] | [11] | [20]
inactive: all other assays above

COc1ccc(OC)c(NC(=O)CC(C)=O)c1
not listed: [15] | [17] | [20]
inactive: all other assays above

C/C(=N/NC(=O)c1ccncc1)C(=O)O
not listed: [15] | [17] | [19] | [20]
inactive: all other assays above

CCCCC(CC)COC(=O)CC#N (stereo unspecified)
not listed: [15] | [17]
inactive: all other assays above

O=C(O)C(O)[C@H](O)[C@@H](O)[C@H](O)[C@H](O)CO (stereo partly specified)
not listed: [17] | [20]
inactive: all other assays above
